Results on six compounds are retold here after PubChem BioAssay (NCI).

Each structure is given as a SMILES string. The panel holds about 83,000 compounds, 20% with a hit somewhere; the sample as a whole holds those more often.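 Plates (96-well) were seeded with cells, treated with compound at one concentration, and incubated for 48 hours before percent growth was determined.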 Unmarked numbers belong to inactive results. The source made the active and inactive calls. The calls were made as follows: active = growth percent below 10; inactive = the rest.

Holding throughout (experiment): NCI-60 one-dose screen, 48 h (100 = growth as untreated, 0 = no growth, -100 = all killed)
What all share (conditions): 10 µM unless noted

Assay [1] deals with HCT-15 colon.
Assay [2] deals with HT29 colon.
Assay [3] relates to SNB-75 CNS.
Assay [4] relates to SNB-19 CNS.
The subject of assay [5] is U251 CNS.
Assay [6] deals with PC-3 prostate.
Assay [7] deals with SK-MEL-5 melanoma.
For assay [8], the system named is UACC-62 melanoma.
The test system of assay [9] is LOX IMVI melanoma.
The subject of assay [10] is SK-MEL-28 melanoma.
The test system of assay [11] is SK-MEL-2 melanoma.
Assay [12] deals with EKVX NSCLC.
In assay [13] the test system is SN12C renal.
Assay [14] concerns UO-31 renal.
The subject of assay [15] is TK-10 renal.
Assay [16] deals with ACHN renal.
Assay [17] relates to CAKI-1 renal.
Assay [18] deals with A498 renal.
Assay [19] concerns CCRF-CEM leukemia.
Assay [20] has as its system MOLT-4 leukemia.

`COc1ccc(/C=C/c2nc(Nc3ccc(Cl)cc3)c3ccccc3n2)cc1`: the growth in assay [1] is 34.8%; in assay [2] it was 48.3%; in [3], 61.7%; in assay [4] it was 64.4%; in assay [5], 45.7%; in assay [6] it was 54.5%. Also, the growth in [7] is 69.7%; in [8], 14.3%; in assay [9] it was 18.4%; in [10], 90.2%; in assay [11], 89.2%; in assay [12] it was 81.8%. Besides, the growth is 38.5% in assay [13]; 34.3% in assay [14]; 70.8% in assay [15]; 49.4% in assay [16]; 56.5% in [17]; 16.6% in assay [18]. Moreover, the growth in assay [19] was 8.06% (active); in assay [20], 32.1%.
In the case of `Oc1ccc(OCCOc2ccc(O)cc2)cc1`, the growth in [1] is 38.4%; in [2] it was 86.9%; in [3], 73.8%; in [4] it was 79.2%; in assay [5] it was 49.5%; in assay [6] it was 55.7%. Also, the growth in assay [7] is 26.8%; in assay [8], 22.5%; in assay [9] it was 36.4%; in assay [10], 102%; in [11] it was 81.8%; in [12] it was 75.4%. Moreover, the growth in assay [13] is 59.6%; in assay [14] it was 4.76% (active); in [15], 87.9%; in assay [16] it was 6.65% (active); in assay [17], 11.4%; in assay [18] it was 100%. The growth in assay [19] is 58.8%; in assay [20], 60.8%.
Turning to `C=C(CBr)[C@@H]1CC[C@]2(COC(C)=O)CC[C@]3(C)[C@H](CC[C@@H]4[C@@]5(C)CCCNC(C)(C)[C@@H]5CC[C@]43C)[C@@H]12`, the growth was 24.8% in [1]; 29.1% in [2]; 79.8% in [3]; 64.2% in [4]; 37% in [5]; 12.9% in assay [6]. For the same compound, the growth in assay [7] was 19.9%; in assay [8], 24.8%; in [9], 23.5%; in assay [10], 60.7%; in assay [11] it was 59.4%; in [12] it was 46.9%. Moreover, the growth in assay [13] is 48%; in assay [14] it was 29.6%; in assay [15], 41.1%; in assay [16], 39.5%; in [17], 37.5%; in [18], 49.4%. Besides, the growth in assay [19] was 33.8%; in assay [20], 10.9%.
As for `CCN(CC)CCOc1ccc(NC(=O)C(C(C)C)N2C(=O)/C(=C/c3ccc(Br)cc3)SC2=S)cc1` (stereo not given), the growth in assay [1] was -40.9% (active); in assay [2], -5.87% (active); in assay [3], 66%; in assay [4], 57.6%; in [5], 71.7%; in assay [6] it was 64.5%. Besides, the growth was 89.2% in [7]; 95.3% in [8]; 62.9% in assay [9]; 89% in assay [10]; 101% in assay [11]; 90% in [12]. The growth in assay [13] was 73.3%; in assay [14], 74.5%; in assay [15] it was 95.6%; in assay [16], 62.1%; in [17], 81%; in [18] it was 99.5%. For the same compound, the values for the growth in assay [19] and in assay [20] were -16.7% (active) and 3.96% (active), respectively.
With `C=C1C(=O)O[C@H]2[C@H]1CC/C(CNC(=O)c1cccc3ccccc13)=C\CC[C@@]1(C)O[C@@H]21`, the growth in assay [1] was 10.2%; in assay [2], 8.85% (active); in assay [3], 82.6%; in assay [4], 66.4%; in assay [5], 59%; in [6] it was 53.7%. The growth is 60.1% in assay [7]; 31.4% in [8]; 24.3% in [9]; 41.2% in assay [10]; 70.7% in assay [11]; 65.9% in [12]. Moreover, the growth in [13] is 25%; in [14], 37.9%; in assay [15] it was 34.8%; in [16], 11.6%; in assay [17], 40%; in assay [18], 81.8%. Also, the growth in assay [19] was 1.76% (active); in [20] it was 4.8% (active).
Turning to `O=C1c2cccc3c(-c4ccc5c(c4)ncn5C4CCCCC4)ccc(c23)C(=O)N1CCO`, the growth was 98.5% in [1]; 83.6% in assay [2]; 86.6% in assay [3]; 98.1% in assay [4]; 93.2% in assay [5]; 85% in assay [6]. In addition, the growth in assay [7] was 62%; in [8], 74.4%; in [9], 87.4%; in assay [10], 116%; in assay [11], 89.5%; in assay [12], 76.4%. The growth in [13] was 93.8%; in assay [14] it was 62.1%; in [15], 101%; in assay [16], 94.7%; in assay [17], 77.5%; in assay [18], 103%. In addition, the growth in [19] was 79%; in [20] it was 71.9%.
